Assay results as given in ChEMBL document CHEMBL1157539, “Thousands of chemical starting points for antimalarial lead identification” (Nature, 2010).

Tests used:
Assay type in all cases: functional
[1] = test system: Plasmodium falciparum; experiment: GSK_TCMDC: Inhibition of Plasmodium falciparum 3D7 in whole red blood cells, using parasite LDH activity as an index of growth. Test compounds present at 2uM
[2] = test system: Plasmodium falciparum; experiment: GSK_TCMDC: Inhibition of Plasmodium falciparum Dd2 in whole red blood cells, using parasite LDH activity as an index of growth. Test compounds present at 2uM
[3] = test system: HepG2; experiment: GSK_TCMDC: Percent inhibition of human HepG2 cell line. Test compounds present at 10uM.

Structure (SMILES)	Inhibition [1]	Inhibition [2]	Inhibition [3]
O=C(Nc1ccc(-c2cccc(-c3nc4ccccc4[nH]3)c2)cc1)NC1CC1c1ccccc1 (stereo not drawn)	84%	6%	63%
Cc1cc(=NN=Cc2ccc(Cl)cc2)c2cc(C(F)(F)F)ccc2[nH]1	91%	32%	0%
CC(NC(=O)c1cc(-c2ccccc2)nc2c1cnn2C(C)C)C1CC1 (stereo not drawn)	100%	88%	35%
Cc1ccc(Nc2cc(C)nn2-c2nc(C)cc(O)n2)cc1	97%	95%	54%
COc1cc(C(C)C)nc2ccc(NC(=O)c3ccc(C(=O)Nc4ccc5nc(C(C)C)cc(OC)c5c4)cc3)cc12	95%	72%	39%
CCC1CCc2cc(N)cc(-c3nc4c(c(C)nn4CC)c(=O)[nH]3)c2O1 (stereo not drawn)	86%	42%	0%
Cl.Nc1c2c(nc3cc(NC(=O)c4ccc([N+](=O)[O-])cc4)ccc13)CCCC2	100%	58%	11%
N#CC(c1ccc(F)cc1)c1ccc2c(C(F)(F)F)cc(C(F)(F)F)nc2n1 (stereo not drawn)	97%	89%	9%
CC(O)C(C)(CO)NCc1ccc2c3c(cccc13)-c1ccccc1-2.Cl (stereo not drawn)	95%	85%	81%
N#Cc1ccc(CN2CCC(Oc3ccc(NC(=O)c4ccccc4)cc3Cl)CC2)cc1.O=C(O)C(F)(F)F	84%	65%	21%
CN(C)c1ccc(-c2ccc(C(=O)NC3CCN(Cc4ccc(C(C)(C)C)cc4)CC3)s2)cc1.O=C(O)C(F)(F)F	95%	59%	35%
CC1CCCCN1CCCNc1ncc2c(-c3ccc(NC(=O)Nc4cc(C(F)(F)F)ccc4F)c(F)c3)nn(C)c2n1.O=C(O)C(F)(F)F (stereo not drawn)	100%	97%	27%
COc1cccc(C2CCN(CCN3CCC(CNC(=O)c4ccc(-c5ccc(C(F)(F)F)cc5)cc4)CC3)CC2)c1	100%	42%	41%
Cn1ccc(C(=O)Nc2ccc3c(c2)CN(Cc2ccc(N4CCCC4)o2)CCC3)n1.O=CO	80%	72%	19%
O=C(O)C(F)(F)F.c1cc(-c2ccc(CNCCCN3CCOCC3)cc2)cc(-c2nc3ccccc3[nH]2)c1	100%	0%	26%
N#Cc1ccc(-c2ccc(C(=O)NCCCCN3CC=C(c4ccc5c(c4OCC4CC4)CCCC5)CC3)cc2)cc1	100%	83%	22%

Structure (SMILES)	Inhibition [1]	Inhibition [2]	Inhibition [3]
CC(Oc1ccc(Cl)cc1)C(=O)Nc1cc(C(F)(F)F)ccc1N1CCOCC1 (stereo not drawn)	97%	97%	14%
Cc1cc(N)c2cc(NC(=O)/C=C/c3ccc([N+](=O)[O-])cc3)ccc2n1	100%	80%	76%
CCOc1cc(Cc2cnc(N)nc2N)cc(OC)c1OC	90%	0%	0%
CC[C@H](C)[C@@H](C(=O)N1CCOCC1)N1CC[C@H](NS(=O)(=O)CC(C)(C)c2ccc(Cl)cc2)C1=O	100%	95%	0%
O=C(Cc1c[nH]cn1)Nc1cccc(-c2cccc(-c3nc4cc(C(F)(F)F)ccc4[nH]3)c2)c1	100%	100%	35%
CS(=O)(=O)Nc1ccc(-c2cnc3[nH]cc(-c4ccc(C(=O)O)cc4)c3c2)cc1	95%	45%	0%
O=C(Nc1nccs1)c1cc(-c2cccnc2)nc2ccc(Br)cc12	100%	79%	7%
Cc1[nH]c(C)c(-c2ccc(OCc3cc(C(F)(F)F)cc(C(F)(F)F)c3)nc2)c(=O)c1Br	98%	96%	28%
O=C(NC1CCCCN(Cc2ccccc2O)C1)c1ccc(Cl)c(Cl)c1.O=C(O)C(F)(F)F (stereo not drawn)	96%	96%	0%
CC(=O)c1ccc(O)c(CC(O)CO)c1 (stereo not drawn)	100%	0%	3%
O=C(Nc1cccc(C(F)(F)F)c1)NC1CCN(c2ccnc3cc(Cl)ccc23)C1.O=C(O)C(F)(F)F (stereo not drawn)	100%	89%	18%
O=C(Nc1ccc2c(c1)CCN2C1CCN(Cc2ccc(O)cc2)C1)c1ccco1 (stereo not drawn)	97%	63%	0%
COC(=O)c1ccc2c(-c3nc4ccc(OC)cc4[nH]3)c[nH]c2c1	95%	31%	0%
CC(Cc1ccc(CN2CCN(Cc3ccccc3)CC2)cc1)NCC(O)c1cccc(C(F)(F)F)c1.Cl (stereo not drawn)	97%	98%	51%
O=C(Nc1cccc(-c2ccc(-c3nc4cc(C(F)(F)F)ccc4[nH]3)cc2)c1)c1cccnc1	100%	97%	73%
